Laboratory results taken from PubChem BioAssay (EPA / NIEHS).
Several values for one entry are separate records, joined by “and”; a condition that tells them apart may be missing. Equal entries are not always repeated. Inconclusive results are not listed. The source holds several records for some structures; these can differ, active in one and inactive in another. Activity calls are given as the source filed them. The calls were made as follows, unless noted: active = hit-call score of the fitted dose curve at least 0.9, where 1 is the maximum; inactive = score below 0.9.

What was measured:
[1] = ATG_M_06_TRANS: Attagene TRANS-FACTORIAL HepG2 Assay for M06 Transcription Factor (Internal Marker) (AID 2282983; active = hit-call score of the fitted dose curve at least 0.9, where 1 is the maximum;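 also: reporter transcript level by RT-PCR then capillary electrophoresis fluorescence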); conditions: HepG2 Attagene TRANS M06 internal marker reporter
How it was run: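 Read-out: fluorescent reporter cDNA fragments resolved by capillary electrophoresis after RT-PCR and HpaI cut. Source cells were HepG2 carrying transfected multi-reporter GAL4 constructs, dosed 24 h. Increase over DMSO control analysed.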

[2] = ATG_M_32_TRANS: Attagene TRANS-FACTORIAL HepG2 Assay for M32 Transcription Factor (Internal Marker) (AID 2282984; active = hit-call score of the fitted dose curve at least 0.9, where 1 is the maximum;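 also: transcript level of a background control reporter unit measured by RT-PCR and capillary electrophoresis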); conditions: HepG2 Attagene TRANS M32 internal marker reporter
How it was run: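 Cell-based TRANS-format assay in HepG2: exogenous chimeric GAL4 reporter units transiently expressed, compounds applied 24 h. Reporter mRNA detected by RT-PCR plus capillary electrophoresis; this readout is an internal background marker.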

[3] = target: Nuclear receptor subfamily 4 group A member 2 (Homo sapiens) (UniProt P43354); experiment: ATG_NURR1_TRANS: Attagene TRANS-FACTORIAL HepG2 Assay for human Nuclear Receptor Related Protein 1 (NURR1) (AID 2282985; active = hit-call score of the fitted dose curve at least 0.9, where 1 is the maximum); conditions: HepG2 Attagene TRANS reporter, mRNA readout
Chain of Nuclear receptor subfamily 4 group A member 2 (Homo sapiens) (P43354 whole entry, looked up, the tested form may be a part): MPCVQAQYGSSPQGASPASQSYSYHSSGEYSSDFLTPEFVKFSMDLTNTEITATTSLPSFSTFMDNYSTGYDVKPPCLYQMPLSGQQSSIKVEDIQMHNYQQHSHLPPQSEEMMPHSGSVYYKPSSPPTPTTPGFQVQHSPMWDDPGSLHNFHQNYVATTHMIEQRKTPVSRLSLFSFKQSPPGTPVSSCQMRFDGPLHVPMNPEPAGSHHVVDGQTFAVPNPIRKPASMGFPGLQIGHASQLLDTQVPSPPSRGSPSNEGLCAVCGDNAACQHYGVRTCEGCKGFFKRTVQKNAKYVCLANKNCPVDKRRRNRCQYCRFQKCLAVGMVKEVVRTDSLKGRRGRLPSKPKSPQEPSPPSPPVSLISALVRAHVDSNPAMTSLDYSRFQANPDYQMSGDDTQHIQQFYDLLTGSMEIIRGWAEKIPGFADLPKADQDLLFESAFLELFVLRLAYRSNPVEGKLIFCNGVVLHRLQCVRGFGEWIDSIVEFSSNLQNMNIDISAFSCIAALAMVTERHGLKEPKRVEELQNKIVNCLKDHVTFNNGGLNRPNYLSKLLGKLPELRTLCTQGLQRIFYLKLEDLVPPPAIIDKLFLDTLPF
How it was run: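 Measures transcriptional activation by an exogenous NR-Gal4 chimera in transfected HepG2 liver cells. After 24 h, reporter RNA is reverse-transcribed, amplified and resolved by capillary electrophoresis; DMSO defines baseline.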

[4] = target: Transcriptional activator Myb (Homo sapiens) (UniProt P10242); experiment: ATG_Myb_CIS: Attagene CIS-FACTORIAL HepG2 Assay for human Myeloblastosis (Myb) Proto-Oncogene Transcription Factor (AID 2282986); conditions: HepG2 Attagene CIS-FACTORIAL Myb reporter transcription; actives raise or lower the signal
Chain of Transcriptional activator Myb (Homo sapiens) (P10242 whole entry, looked up): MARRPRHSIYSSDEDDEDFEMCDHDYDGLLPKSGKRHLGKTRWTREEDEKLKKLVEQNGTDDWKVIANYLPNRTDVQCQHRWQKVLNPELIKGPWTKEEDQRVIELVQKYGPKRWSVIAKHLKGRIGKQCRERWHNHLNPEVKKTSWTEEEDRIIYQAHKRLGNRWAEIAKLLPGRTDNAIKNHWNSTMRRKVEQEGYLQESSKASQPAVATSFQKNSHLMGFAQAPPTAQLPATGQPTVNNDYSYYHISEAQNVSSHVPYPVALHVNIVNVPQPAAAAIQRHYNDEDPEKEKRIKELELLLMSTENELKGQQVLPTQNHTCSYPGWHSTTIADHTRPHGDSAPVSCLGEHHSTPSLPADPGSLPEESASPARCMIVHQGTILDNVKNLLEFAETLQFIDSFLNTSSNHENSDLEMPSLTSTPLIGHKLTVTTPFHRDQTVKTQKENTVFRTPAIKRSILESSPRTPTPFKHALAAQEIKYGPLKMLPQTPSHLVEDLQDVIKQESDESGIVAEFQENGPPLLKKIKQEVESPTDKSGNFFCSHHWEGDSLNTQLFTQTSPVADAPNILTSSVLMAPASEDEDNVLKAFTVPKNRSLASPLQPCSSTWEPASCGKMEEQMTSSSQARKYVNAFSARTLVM
How it was run: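 Multiplexed cis-reporter system in HepG2: transient transfection, 24 h treatment, mRNA readout by RT-PCR and capillary electrophoresis. Both increases and decreases are scored versus DMSO negative control.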

[5] = target: Nuclear respiratory factor 1 (Homo sapiens) (UniProt Q16656); experiment: ATG_NRF1_CIS: Attagene CIS-FACTORIAL HepG2 Assay for human Nuclear Respiratory Factor 1 (NRF1) Orphan Gene (AID 2282987); conditions: HepG2 NRF1 cis-element reporter, Attagene multiplex; actives raise or lower the signal
Chain of Nuclear respiratory factor 1 (Homo sapiens) (Q16656 whole entry, looked up): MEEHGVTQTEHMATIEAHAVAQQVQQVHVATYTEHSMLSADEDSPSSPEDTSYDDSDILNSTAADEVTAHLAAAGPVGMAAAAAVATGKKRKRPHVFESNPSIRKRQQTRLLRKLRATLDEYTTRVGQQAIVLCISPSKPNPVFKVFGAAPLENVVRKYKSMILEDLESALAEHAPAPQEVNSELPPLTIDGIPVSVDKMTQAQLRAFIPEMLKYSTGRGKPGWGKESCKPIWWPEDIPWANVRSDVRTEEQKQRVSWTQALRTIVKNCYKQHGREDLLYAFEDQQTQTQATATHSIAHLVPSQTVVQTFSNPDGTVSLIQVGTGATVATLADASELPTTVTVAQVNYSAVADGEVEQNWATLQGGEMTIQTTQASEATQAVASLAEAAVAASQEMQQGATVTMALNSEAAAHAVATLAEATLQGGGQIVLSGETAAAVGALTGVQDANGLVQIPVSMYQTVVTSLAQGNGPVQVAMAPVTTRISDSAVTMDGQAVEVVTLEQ
How it was run: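 Endogenous factor activity was captured via cis-element-driven reporter transcripts in HepG2 cells. Following 24 h chemical treatment, transcripts were quantified by RT-PCR and capillary electrophoresis.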

[6] = ATG_NFI_CIS: Attagene CIS-FACTORIAL HepG2 Assay for human Nuclear Factor I (NFI) (AID 2282989); conditions: HepG2 cis-regulatory reporter, NFI response element transcription; actives raise or lower the signal
How it was run: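 Cells: human liver HepG2, transiently transfected with promoter-regulated reporter transcription units. Exposure 24 h. Detection: fluorescent RT-PCR products separated by capillary electrophoresis, normalised to DMSO negative control.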

[7] = ATG_NF_kB_CIS: Attagene CIS-FACTORIAL HepG2 Assay for human Nuclear Factor Kappa B (NF-kB) (AID 2282991); conditions: HepG2 Attagene cis-factorial NF-kB reporter mRNA; actives raise or lower the signal
How it was run: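 After 24 h compound incubation, transfected HepG2 cells yield total RNA; reporter cDNA is PCR-amplified, end-labelled with 6-FAM, HpaI-digested and analysed on a genetic analyser. Endogenous factor activity, DMSO-referenced bidirectional fit.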

[8] = ATG_NRF2_ARE_CIS: Attagene CIS-FACTORIAL HepG2 Assay for human Nuclear Factor Erythroid 2 Related Factor 2 (NFR2) response to Antioxidant Response Elements (ARE) (AID 2282992); conditions: HepG2 Attagene ARE/NRF2 reporter, transcription factor activity; actives raise or lower the signal;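 as to AC50: reporter mRNA level measured by RT-PCR and capillary electrophoresis fluorescence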
How it was run: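 Endogenous transcription factor activity in human liver HepG2 cells is tracked via a cis-element-driven reporter within a multiplexed set. mRNA induction is read by RT-PCR and capillary electrophoresis after 24 h, with DMSO as baseline.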

[9] = ATG_Oct_MLP_CIS: Attagene CIS-FACTORIAL HepG2 Assay for human Octamer-Binding Transcription Factor (Oct) (AID 2282993); conditions: HepG2 Attagene cis-factorial Oct reporter, mRNA; actives raise or lower the signal
How it was run: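 HepG2, transient MRTU transfection, cis promoter elements; 24 h dosing; RT-PCR/CE fluorescence read-out of reporter mRNA; fit both directions vs DMSO.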

[10] = target: Cellular tumor antigen p53 (Homo sapiens) (UniProt P04637); experiment: ATG_p53_CIS: Attagene CIS-FACTORIAL HepG2 Assay for human p53 Transcription Factor (AID 2282994); conditions: HepG2 p53 cis-element reporter, Attagene mRNA; actives raise or lower the signal
Chain of Cellular tumor antigen p53 (Homo sapiens) (P04637 whole entry, looked up, the tested form may be a part): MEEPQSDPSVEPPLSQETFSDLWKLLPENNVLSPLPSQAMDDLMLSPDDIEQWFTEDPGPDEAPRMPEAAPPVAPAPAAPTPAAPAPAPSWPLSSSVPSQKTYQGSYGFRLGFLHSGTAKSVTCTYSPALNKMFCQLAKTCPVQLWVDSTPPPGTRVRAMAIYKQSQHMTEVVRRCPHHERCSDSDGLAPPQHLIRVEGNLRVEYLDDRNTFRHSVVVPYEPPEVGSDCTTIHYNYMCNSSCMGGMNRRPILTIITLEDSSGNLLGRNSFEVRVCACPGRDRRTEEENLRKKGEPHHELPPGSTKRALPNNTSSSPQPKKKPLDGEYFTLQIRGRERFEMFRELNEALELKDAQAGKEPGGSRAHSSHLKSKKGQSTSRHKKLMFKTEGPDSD
How it was run: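 Steps: transfect HepG2 with multiplexed cis reporter constructs; dose chemicals 24 h; extract RNA, reverse-transcribe, PCR-amplify reporter sequences; FAM-label, HpaI-digest, resolve fragments by CE. Activity fitted both directions relative to DMSO.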

[11] = BSK_3C_TissueFactor: BioMAP Diversity Plus: 3C Assay for Tissue Factor Biomarker Activity (AID 2282997); conditions: BioMAP 3C HUVEC, tissue factor biomarker readout; actives raise or lower the signal
How it was run: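 HUVEC, 3C system, 24 h post-dose; Tissue Factor by ELISA; bidirectional fit vs DMSO baseline.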

[12] = BSK_3C_uPAR: BioMAP Diversity Plus: 3C Assay for Urokinase-type plasminogen activator receptor (uPAR) Biomarker Activity (AID 2282998); conditions: BioMAP 3C HUVEC, uPAR biomarker ELISA; actives raise or lower the signal
How it was run: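 A multiplexed primary-cell system built on human umbilical vein endothelium was used, with chemical present for 24 h before reading. Cell-surface uPAR was detected by ELISA; signal change in either direction counted against DMSO.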

[13] = BSK_3C_VCAM1: BioMAP Diversity Plus: 3C Assay for Vascular cell adhesion molecule 1 (VCAM1) Biomarker Activity (AID 2282999); conditions: BioMAP 3C HUVEC, VCAM1 ELISA, cytokine-stimulated; actives raise or lower the signal
How it was run: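 Activity fitted in both directions relative to DMSO, with ELISA measurement of the surface marker on primary HUVEC (3C) at 24 h post-treatment; parallel SRB staining (0.1% SRB, TCA-fixed, 560 nm) flagged overt cytotoxicity.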

[14] = BSK_4H_Eotaxin3: BioMAP Diversity Plus: 4H Assay for Eotaxin 3 Biomarker Activity (AID 2283000); conditions: primary human endothelial cells (HUVEC); actives raise or lower the signal
How it was run: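 Readout is Eotaxin-3 (CCL26) level by ELISA in primary human umbilical vein endothelial cells harvested 24 h after chemical exposure; activity fitted in both directions against DMSO control.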

[15] = target: human Peroxisome Proliferator-activated Receptor alpha (PPARa), PPARA (gene 5465) (UniProt Q07869); experiment: ATG_PPARa_TRANS: Attagene TRANS-FACTORIAL HepG2 Assay for human Peroxisome Proliferator-activated Receptor alpha (PPARa) (AID 2283001; active = hit-call score of the fitted dose curve at least 0.9, where 1 is the maximum;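 as to AC50: potency for gain of reporter signal over DMSO so agonist or activator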)
Chain of human Peroxisome Proliferator-activated Receptor alpha (PPARa), PPARA (gene 5465) (Q07869 whole entry, looked up, the tested form may be a part): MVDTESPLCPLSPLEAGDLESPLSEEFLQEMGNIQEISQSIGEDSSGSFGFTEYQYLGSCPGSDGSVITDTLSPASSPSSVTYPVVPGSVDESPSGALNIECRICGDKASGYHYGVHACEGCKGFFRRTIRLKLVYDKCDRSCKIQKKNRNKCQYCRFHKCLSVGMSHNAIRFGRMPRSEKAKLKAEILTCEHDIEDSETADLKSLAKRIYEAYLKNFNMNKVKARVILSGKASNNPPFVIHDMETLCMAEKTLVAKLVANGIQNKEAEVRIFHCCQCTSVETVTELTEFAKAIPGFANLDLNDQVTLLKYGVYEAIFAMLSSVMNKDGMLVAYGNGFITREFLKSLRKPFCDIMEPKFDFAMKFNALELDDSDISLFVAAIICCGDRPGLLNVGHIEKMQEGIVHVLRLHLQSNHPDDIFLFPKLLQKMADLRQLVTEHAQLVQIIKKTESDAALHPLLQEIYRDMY
How it was run: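 Transfected HepG2 cells treated with test chemical for 24 h. RNA isolated, reverse-transcribed with oligo(dT), PCR-amplified, FAM-labelled and HpaI-digested. Fragments sized by capillary electrophoresis; gain-of-signal fit relative to DMSO.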

[16] = target: human Peroxisome Proliferator-activated Receptor delta (PPARd), PPARD (gene 5467) (UniProt Q03181); experiment: ATG_PPARd_TRANS: Attagene TRANS-FACTORIAL HepG2 Assay for human Peroxisome Proliferator-activated Receptor delta (PPARd) (AID 2283002; active = hit-call score of the fitted dose curve at least 0.9, where 1 is the maximum)
Chain of human Peroxisome Proliferator-activated Receptor delta (PPARd), PPARD (gene 5467) (Q03181 whole entry, looked up, the tested form may be a part): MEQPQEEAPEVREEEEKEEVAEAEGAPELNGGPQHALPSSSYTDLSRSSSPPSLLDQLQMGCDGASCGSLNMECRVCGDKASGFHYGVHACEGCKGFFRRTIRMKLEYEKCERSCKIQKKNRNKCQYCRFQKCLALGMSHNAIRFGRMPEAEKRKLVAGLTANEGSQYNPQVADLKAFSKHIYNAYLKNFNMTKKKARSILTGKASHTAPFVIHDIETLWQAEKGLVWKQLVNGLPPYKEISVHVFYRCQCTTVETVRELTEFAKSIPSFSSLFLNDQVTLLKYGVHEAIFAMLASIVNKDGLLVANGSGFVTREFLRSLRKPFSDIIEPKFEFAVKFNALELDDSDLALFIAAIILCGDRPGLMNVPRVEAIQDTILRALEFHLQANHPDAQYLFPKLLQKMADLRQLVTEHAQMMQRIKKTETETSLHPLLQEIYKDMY
How it was run: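 Transient HepG2 transfection (multiple GAL4-UAS RTUs, chimeric receptor-Gal4); 24 h dosing; total RNA → oligo(dT) RT → PCR → 6-FAM primer extension → HpaI cut → CE. Positive direction vs DMSO.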

[17] = read-out: Intercellular Adhesion Molecule 1 (ICAM1), ICAM1 (gene 3383); experiment: BSK_3C_ICAM1: BioMAP Diversity Plus: 3C Assay for Intercellular Adhesion Molecule 1 (ICAM1) Biomarker Activity (AID 2283003); conditions: primary human endothelial cells (HUVEC); actives raise or lower the signal
How it was run: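 ELISA read-out of ICAM-1; HUVEC (primary human), 3C system, 24 h post-dosing; bidirectional fit vs DMSO baseline.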

[18] = target: Myc proto-oncogene protein (Homo sapiens) (UniProt P01106); experiment: ATG_Myc_CIS: Attagene CIS-FACTORIAL HepG2 Assay for human Myelocytomatosis (Myc) Proto-Oncogene Transcription Factor (AID 2282990); conditions: HepG2, Attagene cis-reporter transcription factor activity; actives raise or lower the signal
Chain of Myc proto-oncogene protein (Homo sapiens) (P01106 whole entry, looked up): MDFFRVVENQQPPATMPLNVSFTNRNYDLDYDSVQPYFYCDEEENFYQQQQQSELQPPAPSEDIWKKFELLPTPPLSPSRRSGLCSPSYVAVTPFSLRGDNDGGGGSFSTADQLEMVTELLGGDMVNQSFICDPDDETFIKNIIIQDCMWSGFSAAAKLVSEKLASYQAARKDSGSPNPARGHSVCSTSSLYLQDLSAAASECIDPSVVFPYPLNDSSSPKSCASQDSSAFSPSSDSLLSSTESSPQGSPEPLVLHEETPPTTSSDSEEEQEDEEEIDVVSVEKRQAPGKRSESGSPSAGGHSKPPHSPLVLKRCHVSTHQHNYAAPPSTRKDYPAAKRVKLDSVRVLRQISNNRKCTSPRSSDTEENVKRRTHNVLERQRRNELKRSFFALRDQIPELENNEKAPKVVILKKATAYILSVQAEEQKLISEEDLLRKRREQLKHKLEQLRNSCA
How it was run: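 HepG2, transient MRTU transfection (cis promoters, endogenous TFs); 24 h dosing; TriZol RNA → oligo(dT) RT → PCR → 6-FAM primer extension → HpaI cut → CE. Bidirectional fit vs DMSO.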

[19] = target: human Retinoic Acid Receptor beta (RARb), RARB (gene 5915) (UniProt P10826); experiment: ATG_RARb_TRANS: Attagene TRANS-FACTORIAL HepG2 Assay for human Retinoic Acid Receptor beta (AID 2283004; active = hit-call score of the fitted dose curve at least 0.9, where 1 is the maximum)
Chain of human Retinoic Acid Receptor beta (RARb), RARB (gene 5915) (P10826 whole entry, looked up, the tested form may be a part): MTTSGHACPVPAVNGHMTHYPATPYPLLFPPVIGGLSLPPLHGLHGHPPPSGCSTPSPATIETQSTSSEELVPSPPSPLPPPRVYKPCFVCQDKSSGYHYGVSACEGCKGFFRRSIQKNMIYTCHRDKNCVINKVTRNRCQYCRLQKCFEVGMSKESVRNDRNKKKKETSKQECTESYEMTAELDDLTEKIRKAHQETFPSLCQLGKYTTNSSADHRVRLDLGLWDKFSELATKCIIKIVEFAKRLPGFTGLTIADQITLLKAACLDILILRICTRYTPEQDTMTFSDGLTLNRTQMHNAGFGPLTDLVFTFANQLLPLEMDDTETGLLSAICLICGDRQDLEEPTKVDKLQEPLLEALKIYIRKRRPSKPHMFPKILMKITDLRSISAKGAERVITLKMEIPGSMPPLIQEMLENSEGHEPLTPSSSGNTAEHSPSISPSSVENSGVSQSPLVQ
How it was run: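 Readout is reporter mRNA induction: RNA reverse-transcribed, PCR-amplified, FAM-labelled, HpaI-cut and resolved by capillary electrophoresis. Transiently transfected HepG2 cells carrying exogenous NR–Gal4 chimeras were dosed for 24 h; activity fitted upward relative to DMSO.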

Measured: AC50

CCOC(=O)/C=C(C)/C=C/C[C@@H](C)CCCC(C)C
active: [3] 125 µM | [4] 152 µM | [5] 65.2 µM | [6] 180 µM | [7] 43.2 µM | [8] 56.5 µM | [9] 25 µM | [11] 15.6 µM | [12] 33.1 µM | [13] 26.6 µM | [14] 30 µM | [15] 64.9 µM | [17] 30.2 µM
inactive: [1] | [2] | [10] | [16]

ClCc1ccccn1
inactive: [1] | [2] | [4] | [6] | [18] | [10] | [15] | [16]
active: [8] 44.3 µM | [9] 59.6 µM

CC(C)(C)CC(C)(C)c1ccc(O)cc1
active: [8] 11 µM [middle of 4 runs] | [10] 16 µM and 16.4 µM | [11] 7.99 µM | [12] 7.17 µM | [17] 10.8 µM
inactive: [1] | [2] | [3] | [4] | [6] | [7] | [9] | [10] | [16]

COP(=S)(OC)Oc1ccc(Sc2ccc(OP(=S)(OC)OC)cc2)cc1
active: [8] 3.58 µM | [12] 20 µM | [14] 20 µM | [15] 22.7 µM
not listed: [4] | [7] | [13] | [16] | [19]
inactive: all other assays above

CC(C)C1CCC(Cc2ccc(Cl)cc2)C1(O)Cn1cncn1 (configuration not stated)
inactive: [1] | [2] | [4] | [5] | [6] | [18] | [7] | [9] | [19]
active: [8] 13.2 µM | [10] 11 µM

ClCCBr
inactive: [1] | [2] | [3] | [5] | [6] | [7] | [8] | [9] | [10] | [15]

O=C(Cc1ccccc1)c1ccccc1
inactive: [1] | [2] | [4] | [5] | [6] | [9] | [10] | [15] | [16] | [19]
active: [8] 19.8 µM

ClC(Cl)=C(Cl)C(Cl)=C(Cl)Cl
active: [6] 163 µM | [18] 119 µM | [8] 66 µM | [9] 149 µM | [11] 14.6 µM | [12] 32.4 µM | [17] 34 µM
inactive: [1] | [2] | [3] | [16]

O=C(OC1CCCCC1)c1ccccc1C(=O)OC1CCCCC1
active: [8] 18.4 µM | [11] 7.93 µM | [12] 11.9 µM | [13] 11.7 µM | [17] 14.6 µM
not listed: [4] | [14] | [15] | [16] | [19]
inactive: all other assays above
